Experimental data from PubChem BioAssay (Tox21).
Inconclusive results are not listed. Activity calls are given as the source filed them. Unless noted, the call rests on the fitted dose curve.

Columns and labels:
[1] = Nuclear factor erythroid 2-related factor 2/antioxidant responsive element (Nrf2/ARE) small molecule agonists: qHTS cell viability counter screen in human keratinocytes (AID 1919968; active means well fitted curve in the direction sought with a large enough effect in the repeat runs; an effect the other way counts as inactive or inconclusive; further: nearly all actives have a fitted effect of over 55% in size)
Summary of the method: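 Cells of the KeratinoSens line were plated at 1,500 per well and left for 5 h before compound transfer from DMSO stocks. After a 23 h incubation (37 C, 5% CO2), CellTiter-Fluor was added. Signal was taken as fluorescence intensity 1 h later.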

[2] = Nuclear factor erythroid 2-related factor 2/antioxidant responsive element (Nrf2/ARE) small molecule agonists: luciferase reporter gene qHTS assay in human keratinocytes (AID 1919969); further: nearly all actives have a fitted effect of over 35% in size
[3] = target: Gonadotropin-releasing hormone receptor (Homo sapiens) (UniProt P30968); assay: Human gonadotropin-releasing hormone receptor (GnRHR) small molecule agonists, calcium flux assay in GnRHR-HEK293 cells (AID 1920063); further: nearly all actives have a fitted effect of over 35% in size
Sequence of Gonadotropin-releasing hormone receptor (Homo sapiens) (P30968 whole entry, looked up): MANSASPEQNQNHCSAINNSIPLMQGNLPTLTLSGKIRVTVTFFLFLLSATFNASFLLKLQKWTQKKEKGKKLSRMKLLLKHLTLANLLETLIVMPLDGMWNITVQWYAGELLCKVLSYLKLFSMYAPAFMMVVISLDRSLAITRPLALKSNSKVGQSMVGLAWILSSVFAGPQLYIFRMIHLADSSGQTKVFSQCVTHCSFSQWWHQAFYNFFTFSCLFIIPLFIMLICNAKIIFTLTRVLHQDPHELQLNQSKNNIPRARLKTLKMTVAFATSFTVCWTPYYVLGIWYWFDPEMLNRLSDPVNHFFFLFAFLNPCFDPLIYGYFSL
Summary of the method: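 Compounds dissolved in DMSO are pin-transferred onto dye-loaded GnRHR-HEK293 cells, which were seeded 18 h before at 37 C/5% CO2. Calcium signal is read as fluorescence intensity at 1 s intervals for 3 min.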

[4] = target: KiSS-1 receptor (Homo sapiens) (UniProt Q969F8); assay: Human kisspeptin (KISS1R) small molecule agonists, calcium flux assay in KISS1R-HEK293 cells (AID 1920064; active means well fitted curve in the direction sought with a large enough effect in the repeat runs; an effect the other way counts as inactive or inconclusive)
Sequence of KiSS-1 receptor (Homo sapiens) (Q969F8 whole entry, looked up): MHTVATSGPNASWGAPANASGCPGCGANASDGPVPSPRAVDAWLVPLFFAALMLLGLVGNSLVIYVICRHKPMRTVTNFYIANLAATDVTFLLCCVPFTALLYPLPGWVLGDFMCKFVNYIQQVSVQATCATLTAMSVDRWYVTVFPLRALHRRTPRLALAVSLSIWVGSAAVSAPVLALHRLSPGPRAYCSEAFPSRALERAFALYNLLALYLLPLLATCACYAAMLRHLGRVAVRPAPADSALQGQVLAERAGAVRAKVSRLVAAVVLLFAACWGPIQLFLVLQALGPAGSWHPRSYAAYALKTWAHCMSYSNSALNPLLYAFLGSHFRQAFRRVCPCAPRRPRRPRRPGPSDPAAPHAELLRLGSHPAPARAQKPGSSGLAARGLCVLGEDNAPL
Summary of the method: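 Cell line: HEK293, stable human KISS1R. Dye loading 1 h at 37 C after 18 h culture. Read: kinetic fluorescence, 480/540 nm, 3 min at 1 s intervals.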

[5] = G protein-coupled receptor (GPCR) small molecule agonists, calcium flux assay: HEK293 wild type cell line counter screen (AID 1920065)
Summary of the method: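 Tox21 10K compounds, 15 concentrations each in triplicate, pin-transferred in DMSO onto dye-loaded cells; kinetic read at 480/540 nm for 3 min, 1 s intervals.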

[6] = p53 small molecule agonists, cell-based qHTS assay with human liver microsomes (AID 1963577)
Summary of the method: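 Fluorescence of the beta-lactamase reporter in p53RE-bla cells, detected with LiveBLAzer substrate (2 h, room temperature, dark), served as the read-out after 16 h compound exposure at 37 C with human liver microsomes and NADPH, each 0.5 mg/mL final.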

[7] = p53 small molecule agonists, cell-based qHTS assay with rat liver microsomes (AID 1963578)
Summary of the method: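 Cells carrying a p53 response element–beta-lactamase reporter were plated and rested 5 h, then dosed with compound in DMSO plus rat liver microsomes and NADPH, each at 0.5 mg/mL final. After 16 h at 37 C, LiveBLAzer substrate was added for 2 h.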

[8] = p53 small molecule agonists, cell-based qHTS assay with human liver microsomes: qHTS cell viability counter screen (AID 1963579); further: nearly all actives have a fitted effect of over 45% in size
Summary of the method: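 Cytotoxicity counter screen: p53RE-bla, 4,000 cells/well; 5 h settle, 37 C/5% CO2; cpd + HLM 0.5 mg/mL + NADPH 0.5 mg/mL (final); 16 h, 37 C; CellTiter-Glo, 30 min RT, luminescence.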

[9] = p53 small molecule agonists, cell-based qHTS assay with rat liver microsomes: qHTS cell viability counter screen (AID 1963580); further: nearly all actives have a fitted effect of over 45% in size
Summary of the method: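 Luminescent ATP readout (CellTiter-Glo, 30 min at room temperature) reports viability of p53RE-bla HCT-116 cells after 16 h at 37 C with test compounds under metabolic activation by rat liver microsomes and NADPH at 0.5 mg/mL final each.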

[10] = p53 small molecule agonists, cell-based qHTS assay: qHTS cell viability counter screen (AID 1963581); further: nearly all actives have a fitted effect of over 45% in size
Summary of the method: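 ATP content measured by luminescence in HCT-116 p53RE-bla cells treated 16 h at 37 C, same wells as the reporter screen.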

[11] = p53 small molecule agonists, cell-based qHTS assay (AID 1963582; active means well fitted activation curve with a large enough effect in the signal ratio in the repeat runs, not every such curve was filed as active; the % refers to the signal ratio)
Summary of the method: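 16 h compound exposure (37 C) of p53 response element–bla cells, preceded by 5 h recovery at 37 C/5% CO2; read-out via LiveBLAzer B/G FRET substrate, 2 h RT, fluorescence intensity.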

[12] = target: 5-hydroxytryptamine receptor 2A (Homo sapiens) (UniProt P28223); assay: 5-hydroxytryptamine receptor 2A (HTR2A) small molecule antagonists, cell-based qHTS assay (AID 1963586); further: nearly all actives have a fitted effect of over 45% in size
Sequence of 5-hydroxytryptamine receptor 2A (Homo sapiens) (P28223 whole entry, looked up): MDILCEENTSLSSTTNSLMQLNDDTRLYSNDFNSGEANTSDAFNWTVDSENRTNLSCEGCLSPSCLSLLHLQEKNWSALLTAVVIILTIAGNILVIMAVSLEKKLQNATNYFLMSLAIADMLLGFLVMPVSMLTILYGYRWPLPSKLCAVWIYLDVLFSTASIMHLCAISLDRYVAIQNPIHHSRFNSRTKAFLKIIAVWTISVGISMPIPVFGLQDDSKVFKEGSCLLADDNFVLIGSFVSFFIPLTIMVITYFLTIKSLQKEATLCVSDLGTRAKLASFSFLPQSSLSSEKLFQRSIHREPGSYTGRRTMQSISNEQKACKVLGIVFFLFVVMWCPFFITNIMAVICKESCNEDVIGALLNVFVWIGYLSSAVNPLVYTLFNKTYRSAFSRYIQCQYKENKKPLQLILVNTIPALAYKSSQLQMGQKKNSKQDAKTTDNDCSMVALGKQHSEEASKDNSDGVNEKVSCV
Summary of the method: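 CHO cells stably expressing human HTR2A were plated for 18 h at 37 C, then loaded with calcium dye for 1 h. Compounds were preincubated 5 min at room temperature before DOI (4 nM solution) was added. Kinetic fluorescence was read for 3 min.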

[13] = target: 5-hydroxytryptamine receptor 2A (Homo sapiens) (UniProt P28223); assay: 5-hydroxytryptamine receptor 2A (HTR2A) small molecule agonists, cell-based qHTS assay (AID 1963587); further: nearly all actives have a fitted effect of over 30% in size
Summary of the method: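 HTR2A-CHO cells, plated 18 h at 37 C/5% CO2, dye-loaded 1 h at 37 C; compounds in DMSO added by pin tool (agonist mode). Intracellular calcium flux read as kinetic fluorescence on FDSS over 2 min at 1 s intervals.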

[14] = target: Muscarinic acetylcholine receptor M1 (Homo sapiens) (UniProt P11229); assay: Cholinergic receptor muscarinic 1 (CHRM1) small molecule antagonists, cell-based qHTS assay (AID 1963588); further: nearly all actives have a fitted effect of over 40% in size
Sequence of Muscarinic acetylcholine receptor M1 (Homo sapiens) (P11229 whole entry, looked up): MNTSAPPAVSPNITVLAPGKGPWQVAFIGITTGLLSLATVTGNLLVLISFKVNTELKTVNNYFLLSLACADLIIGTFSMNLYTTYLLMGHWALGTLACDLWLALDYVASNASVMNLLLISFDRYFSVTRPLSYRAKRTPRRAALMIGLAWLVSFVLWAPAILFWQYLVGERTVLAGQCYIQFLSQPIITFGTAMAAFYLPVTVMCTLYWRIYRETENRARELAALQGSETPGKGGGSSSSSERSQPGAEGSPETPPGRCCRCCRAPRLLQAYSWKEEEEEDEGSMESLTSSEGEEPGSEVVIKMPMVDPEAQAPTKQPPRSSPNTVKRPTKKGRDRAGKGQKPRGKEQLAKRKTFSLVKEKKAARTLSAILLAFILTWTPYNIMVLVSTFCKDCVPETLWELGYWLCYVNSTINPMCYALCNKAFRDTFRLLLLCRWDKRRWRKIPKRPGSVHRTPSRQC
Summary of the method: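 Compounds were tested at 15 concentrations in three independent runs. Dye-loaded CHRM1-CHO cells were exposed 5 min at room temperature before stimulation by acetylcholine added at 50nM. Intracellular calcium was read kinetically on FDSS for 3 min.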

[15] = target: Muscarinic acetylcholine receptor M1 (Homo sapiens) (UniProt P11229); assay: Cholinergic receptor muscarinic 1 (CHRM1) small molecule agonists, cell-based qHTS assay (AID 1963589); further: nearly all actives have a fitted effect of over 35% in size
Summary of the method: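 Homogeneous fluorescence calcium flux, agonist mode. Human M1-expressing CHO cells; compound dosed at 15 concentrations, three independent runs; signal sampled every 1 sec.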

[16] = cAMP Responsive Elements (CRE) small molecule agonists, cell-based qHTS assay (AID 1963590)
Summary of the method: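 HEK 293T cells stably bearing CRE-bla were plated at 2,000 cells per well and rested 18 h. Compounds, positive controls or DMSO were added for 3 h at 37 C. LiveBLAzer B/G substrate was then loaded for 2 h at room temperature.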

[17] = cAMP Responsive Elements (CRE) small molecule antagonists, cell-based qHTS assay (AID 1963591; active means well fitted inhibition curve with a large enough effect in the signal ratio in the repeat runs, not every such curve was filed as active; the % refers to the signal ratio)
Summary of the method: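 First, CRE-bla HEK293T cells settled 18 h at 37 C. Next, compound and 0.25 uM final NKH477 were applied for 3 h. Last, LiveBLAzer B/G substrate was loaded for 2 h at room temperature.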

[18] = target: Beta-2 adrenergic receptor (Homo sapiens) (UniProt P07550); assay: Adrenergic beta2 receptor (ADRB2) small molecule antagonists, cell-based qHTS assay (AID 1963592); further: series mostly up to about 92 µM; nearly all actives have a fitted effect of over 50% in size
Sequence of Beta-2 adrenergic receptor (Homo sapiens) (P07550 whole entry, looked up): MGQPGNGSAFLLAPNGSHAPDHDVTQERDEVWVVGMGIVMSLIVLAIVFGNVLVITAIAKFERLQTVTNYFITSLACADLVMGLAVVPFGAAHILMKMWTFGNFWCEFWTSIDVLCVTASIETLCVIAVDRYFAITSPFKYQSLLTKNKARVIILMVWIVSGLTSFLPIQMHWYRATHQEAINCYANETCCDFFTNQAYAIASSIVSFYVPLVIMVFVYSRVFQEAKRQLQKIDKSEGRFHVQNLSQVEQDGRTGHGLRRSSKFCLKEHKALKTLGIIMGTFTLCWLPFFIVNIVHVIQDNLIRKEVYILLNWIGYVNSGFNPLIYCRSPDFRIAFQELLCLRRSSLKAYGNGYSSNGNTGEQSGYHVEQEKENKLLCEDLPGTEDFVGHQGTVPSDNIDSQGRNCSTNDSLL
Summary of the method: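 Assay format: CHO-ADRB2 cells, 18-20hr seeding at 37C/5% CO2, then compound plus 1nM isoproterenol agonist mix for 0.5hr RT. Homogeneous time-resolved fluorescence cAMP detection after 1hr, expressed as 665/615 nm ratio.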

[19] = target: D(2) dopamine receptor (Homo sapiens) (UniProt P14416); assay: Dopamine D2 receptor (DRD2) small molecule agonists, cell-based qHTS assay (AID 1963594); further: nearly all actives have a fitted effect of over 35% in size
Sequence of D(2) dopamine receptor (Homo sapiens) (P14416 whole entry, looked up): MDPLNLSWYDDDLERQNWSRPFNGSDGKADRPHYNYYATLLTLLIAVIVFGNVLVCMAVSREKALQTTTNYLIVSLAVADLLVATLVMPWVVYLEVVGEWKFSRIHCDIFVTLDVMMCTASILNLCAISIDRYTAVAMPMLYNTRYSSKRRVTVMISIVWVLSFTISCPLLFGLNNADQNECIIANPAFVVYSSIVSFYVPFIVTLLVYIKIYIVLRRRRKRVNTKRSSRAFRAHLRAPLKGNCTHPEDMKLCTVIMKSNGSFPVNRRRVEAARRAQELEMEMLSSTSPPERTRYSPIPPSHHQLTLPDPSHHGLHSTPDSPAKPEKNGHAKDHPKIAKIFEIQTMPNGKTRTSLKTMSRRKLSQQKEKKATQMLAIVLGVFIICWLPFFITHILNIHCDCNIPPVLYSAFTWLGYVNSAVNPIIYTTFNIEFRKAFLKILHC
Summary of the method: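 HEK293 cells stably expressing DRD2 were cultured 24 h at 37 C, then given Ro20-1724 (0.1 mM final) and compounds for 10 min at room temperature. NKH477 (200nM) was then added for 30 min. cAMP was read by HTRF.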

[20] = target: D(2) dopamine receptor (Homo sapiens) (UniProt P14416); assay: Dopamine D2 receptor (DRD2) small molecule antagonists, cell-based qHTS assay (AID 1963595; active means well fitted inhibition curve with a large enough effect in the signal ratio in the repeat runs, with a control signal flat; the % refers to the signal ratio)
Summary of the method: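 HEK293 cells stably expressing DRD2 were preincubated with 0.1 mM Ro20-1724, then with compound for 10 min at room temperature. Cells were stimulated with 200 nM NKH477 plus 12 nM quinpirole for 30 min, and cAMP was read by HTRF.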
On the % scale 0 is the no-effect control and ±100 the full control effect.

Nc1c(Oc2ccccc2)cc(O)c2c1C(=O)c1ccccc1C2=O
inactive: Potency [1] | Potency [2] | Potency [3] | Potency [4] | Potency [5] | Potency [6] | Potency [7] | Potency [8] | Potency [9] | Potency [10] | Potency [11] | Potency [12] | Potency [13] | Potency [14] | Potency [15] | Potency [16] | Potency [17] | Potency [18] | Potency [19] | Potency [20]

CC(C)(c1ccccc1)c1cc(-n2nc3ccccc3n2)c(O)c(C(C)(C)c2ccccc2)c1
inactive: Potency [1] | Potency [2] | Potency [3] | Potency [4] | Potency [5] | Potency [6] | Potency [7] | Potency [8] | Potency [9] | Potency [10] | Potency [11] | Potency [12] | Potency [13] | Potency [14] | Potency [15] | Potency [16] | Potency [17] | Potency [18] | Potency [19] | Potency [20]

C=CCN1CC[C@]23CCCC[C@H]2[C@H]1Cc1ccc(O)cc13
inactive: Potency [1] | Potency [2] | Potency [3] | Potency [4] | Potency [5] | Potency [6] | Potency [7] | Potency [8] | Potency [9] | Potency [10] | Potency [11] | Potency [12] | Potency [13] | Potency [14] | Potency [15] | Potency [16] | Potency [17] | Potency [18] | Potency [19] | Potency [20]

O=C/C=C/c1ccco1
inactive: Potency [1] | Potency [2] | Potency [3] | Potency [4] | Potency [5] | Potency [6] | Potency [7] | Potency [8] | Potency [9] | Potency [10] | Potency [11] | Potency [12] | Potency [13] | Potency [14] | Potency [15] | Potency [16] | Potency [17] | Potency [18] | Potency [19]

C=COCCCl
inactive: Potency [1] | Potency [2] | Potency [3] | Potency [4] | Potency [5] | Potency [6] | Potency [7] | Potency [8] | Potency [9] | Potency [10] | Potency [11] | Potency [12] | Potency [13] | Potency [14] | Potency [15] | Potency [16] | Potency [17] | Potency [18] | Potency [19] | Potency [20]

N#CC(Cl)(Cl)Cl
inactive: Potency [1] | Potency [2] | Potency [3] | Potency [4] | Potency [5] | Potency [6] | Potency [7] | Potency [8] | Potency [9] | Potency [10] | Potency [11] | Potency [12] | Potency [13] | Potency [14] | Potency [15] | Potency [16] | Potency [17] | Potency [18] | Potency [19] | Potency [20]

Brc1c(Br)c(Br)c(Br)c(Br)c1Br
inactive: activity change, negative = cytotoxicity [1] 1.17% [at 8.39 µM] | activity, positive = activation [2] 1.37% [at 8.39 µM] | activity change [3] 0.959% [at 5.22 µM, hits give high values] | activation [4] -5.73% [at 6.97 µM] | activation [5] 0.0498% [at 5.23 µM] | activation [6] 1.36% [at 5.99 µM] | activation [7] -3.05% [at 5.99 µM] | activity change, negative = cytotoxicity [8] -1.65% [at 5.99 µM] | activity change, negative = cytotoxicity [9] 2.93% [at 5.99 µM] | activity change, negative = cytotoxicity [10] -11.2% [at 5.99 µM] | activation [11] 2.53% [at 5.99 µM] | activity, negative = inhibition [12] -11.3% [at 5.62 µM] | activation [13] -1.65% [at 7.02 µM] | activity, negative = inhibition [14] 23.8% [at 5.58 µM] | activation [15] -0.148% [at 6.97 µM] | activation [16] -0.136% [at 8.39 µM] | activity change, negative = inhibition [17] -5.46% [at 8.39 µM] | activity change, negative = inhibition [18] -9.58% [at 8.39 µM] | activation [19] -0.47% [at 8.39 µM] | activity change, negative = inhibition [20] -0.734% [at 8.38 µM]
